Data published in PubChem BioAssay.

Each molecule was assayed against Concanavalin-A (Canavalia ensiformis) (UniProt P02866) (assay: compounds binding concanavalin A lectin – biochemical, small-molecule microarray, Alexa647 label, 635 nm, artefact control for SMM control protein annotation, primary screen (AID 1127;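 further: z combines 667 nm emission intensity with signal-to-noise across three replicate slides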)). Details: ConA-A647 binding fluorescence, higher = more signal.
Sequence of Concanavalin-A (Canavalia ensiformis) (P02866 whole entry, looked up): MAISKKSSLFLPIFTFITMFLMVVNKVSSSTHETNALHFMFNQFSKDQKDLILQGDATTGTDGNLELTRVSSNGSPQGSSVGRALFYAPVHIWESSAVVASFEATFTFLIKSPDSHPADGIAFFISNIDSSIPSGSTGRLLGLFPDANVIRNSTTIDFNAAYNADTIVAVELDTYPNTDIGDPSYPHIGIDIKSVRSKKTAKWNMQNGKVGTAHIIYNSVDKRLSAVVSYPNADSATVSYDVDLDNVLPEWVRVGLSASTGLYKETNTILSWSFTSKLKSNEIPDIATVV

First: COc1ccc([Si](C)(C)[C@H]2[C@H](CC(=O)N3CCC[C@H]3CO)O[C@@]3(C(=O)N(Cc4ccc(N5CCC5=O)cc4)c4ccccc43)[C@@H]2C)cc1
Second: C=CCN1C(=O)[C@]2(O[C@H](CCO)[C@@H]([Si](C)(C)c3ccc(OC)cc3)[C@@H]2C)c2cc(N3C(=O)COc4ccccc43)ccc21
The composite z-score of the first is higher: 1.13 for the first, 0.919 for the second.

First: C=CCNC(=O)[C@H]1[C@@H]2C(=O)O[C@@H](c3ccccc3)[C@@H](c3ccccc3)N2[C@@H](c2ccc(OCCO)cc2)[C@]12C(=O)Nc1ccc(C#CCNC(N)=O)cc12
Second: NC(=O)[C@@H]1[C@H]2C(=O)O[C@H](c3ccccc3)[C@H](c3ccccc3)N2[C@H](c2ccc(OCCO)cc2)[C@@]12C(=O)Nc1ccc(C#CCCO)cc12
The composite z-score of the first is higher: 1.1 for the first, 0.557 for the second.

Going from `C=CCC(OC(C)=O)[C@@H]1[C@@H](N(Cc2cccc3ccccc23)C(=O)Cc2ccc(F)cc2)c2cc(OCCCO)ccc2N1C(=O)c1ccc(-c2ccccc2)cc1` (stereo partly specified) to `CCOC(=O)C[C@H]1[C@H](OC(=O)c2ccc(C(=O)c3ccccc3)cc2)[C@@H](NC(=O)CC(C)C)c2cc(OCCCO)ccc2N1C(=O)Cc1ccc(OC)cc1`, the composite z-score rises from -1.6 to 0.142.

Compared with `CC1CC/C=C\[C@H]2OC34C=CCN(CCN5CCOCC5)C(=O)[C@H]3N(C(C)CO)C(=O)[C@@H]4C2C(=O)O1` (stereo partly specified), `CC(CO)N1C(=O)[C@@H]2[C@H]3C(=O)OCC=C[C@H]3OC23C=CCN(c2ccc(Cl)cc2)C(=O)[C@@H]13` (stereo partly specified) is lower in composite z-score: -0.371 for the first, -2.16 for the second.

First: CN(C)C(=O)[C@]1(CCS(=O)(=O)c2ccccc2)N=C(c2ccc(OCCCO)cc2)O[C@@H]1c1ccccc1
Second: COCCOC(=O)N1C(=O)[C@@]2(c3cc(C#CC4=CCCCC4)ccc31)[C@H](C(=O)N1CCCCCCC1)[C@H]1C(=O)O[C@H](c3ccccc3)[C@H](c3ccccc3)N1[C@@H]2c1ccc(OCCO)cc1
The composite z-score of the first is lower: 0.937 for the first, 1.11 for the second.

Going from `Cc1ccccc1C(O)C1C=CC2C(=O)NC(=O)C2N1Nc1ccc(Cl)cc1Cl` (stereo unspecified) to `CC(C)=CCCC(C)=CC(O)C1C=CC2C(=O)N(c3ccccc3)C(=O)C2N1Nc1ccccc1F` (stereo unspecified), the composite z-score rises from 0.814 to 1.14.

Compared with `O=C1c2ccccc2[C@](Cc2ccccc2I)(C(=O)NC2CC2)[C@H](c2ccc(CO)cc2)N1Cc1ccccc1C(F)(F)F`, `CN(C)CCCNC(=O)[C@@H]1c2ccccc2C(=O)N(C2CCCCC2)[C@H]1c1ccc(CO)cc1` is higher in composite z-score: 0.847 for the first, 1.08 for the second.

First: Cc1ccc(C(C)CC(O)C2C=CC3C(=O)N(c4ccccc4)C(=O)C3N2Nc2ccc(C#N)cc2)o1 (stereo unspecified)
Second: COc1cc(NN2C(C(O)c3ccc(I)cc3)C=CC3C(=O)N(c4ccccc4)C(=O)C32)cc(OC)c1OC (stereo unspecified)
The composite z-score of the first is higher: 1.16 for the first, 1.01 for the second.

Going from `COc1ccc([Si](C)(C)[C@H]2[C@H](CCO)O[C@@]3(C(=O)N(Cc4ccccc4)c4ccc(N5C(=O)c6ccccc6Oc6ccccc65)cc43)[C@@H]2C)cc1` to `COC(=O)[C@@]1(Cc2ccc(F)cc2)[C@H]2c3cc(C(=O)N(C)C)n(Cc4ccc(O)c(OC)c4)c3C[C@H]2CN1C(=O)c1ccccc1`, the composite z-score rises from 0.823 to 0.862.

Compared with `CC(C)[C@H]1NC(=O)[C@@]23C(=O)N[C@@H](Cc4ccccc4)C2[C@H](C)[C@@]2(C)O[C@H]2C3/C=C/C/C=C\CNC(=O)[C@H](Cc2ccccc2)NC1=O` (stereo partly specified), `CC(C)C[C@@H]1NC(=O)CNC(=O)[C@@]23C(=O)N[C@@H](Cc4ccccc4)C2[C@H](C)[C@@]2(C)O[C@H]2C3/C=C/C/C=C\CNC1=O` (stereo partly specified) is lower in composite z-score: 0.273 for the first, -0.404 for the second.

First: C=C(COC)C(=O)CC[C@@H](OC(=O)c1cccnc1)c1ccccc1OCCO
Second: C=C(/C(=C/C[C@@H](OC(C)=O)c1ccc(CO)o1)c1cc(C(=O)OC)ccc1OC)C(C)C
The composite z-score of the first is higher: 0.484 for the first, 0.395 for the second.

Compared with `Cc1ccc([C@H]2C(C(=O)O)=C[C@@H](C(C)(C)C)N2S(=O)(=O)c2ccc(C)cc2)cc1`, `COCCCNC(=O)[C@@]1(c2ccc([N+](=O)[O-])cc2)CC(=O)N(CC23CC4CC(CC(C4)C2)C3)[C@@H]1c1ccc(CO)cc1I` is lower in composite z-score: 1.21 for the first, 0.905 for the second.

First: CC(C)OC(=O)CC(=O)CC(O)c1ccc([N+](=O)[O-])cc1 (stereo unspecified)
Second: NC(=O)N1C(=O)C2C(C1=O)C1C=C(CCCO)C2C(C2CC2)N1Cc1cccc(OC(F)(F)F)c1 (stereo unspecified)
The composite z-score of the first is lower: -0.122 for the first, 0.221 for the second.
